120 sequences from the supplement of paper PMC12636033 can be followed below.

± gives the standard deviation of the averaged measurements. Over roughly 33,000 sequences, “E-score (rank enrichment, -0.5 to 0.5)” has its median near -0.0043; the highest 2% begin near 0.24. Only a selection was taken, and the highest values are over-represented in it overall.

This test deals with 2Sp-muMax20 (muMax20 with two 2,6-bis(methyl)pyridine Cys staples). The test is described as follows: PBM 8-mer E-score (E-score (rank enrichment, -0.5 to 0.5)); higher = stronger preferential binding. How it is done:
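Protein binding microarray (universal PBM chip covering all 10-mers in fixed probe flanks) with chemically synthesized human Max(13-93) bHLH-LZ analogs (not full-length Max) bearing noncanonical residues (hArg, Tha, Aib, Nle at 65) and aromatic Cys staples. Read-out per 8-mer (and its reverse complement): E-score (rank-based enrichment, -0.5 to 0.5) and Z-score of median probe intensity.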
With AACATGAG, the “PBM 8-mer E-score” value was 0.0341 ± 0.0065.

Regarding ATATGGGC, the “PBM 8-mer E-score” value amounted to 0.249 ± 0.04.

As to GAAGTCTA, the “PBM 8-mer E-score” value is 0.0975 ± 0.1.

GAGCTTAC: the “PBM 8-mer E-score” value was 0.0525 ± 0.066.

Turning to CCCCACAA, the “PBM 8-mer E-score” value stood at 0.245 ± 0.013.

For the sequence TCCGGCAA, the “PBM 8-mer E-score” value worked out at -0.207 ± 0.0021.

Turning to CCGTGGAC, the “PBM 8-mer E-score” value turned out to be -0.2957 ± 0.0024.

On to CGCAGTGA, for which the “PBM 8-mer E-score” value was -0.145.

For the sequence CTAGAGTC, the “PBM 8-mer E-score” value was -0.122 ± 0.025.

On to ATGGTATA, for which the “PBM 8-mer E-score” value is 0.238 ± 0.028.

For AACGCTCG, the “PBM 8-mer E-score” value is 0.0415 ± 0.059.

In the case of CAACCTCC, the “PBM 8-mer E-score” value worked out at -0.00017 ± 0.065.

As for CGGGACCG, the “PBM 8-mer E-score” value was -0.357 ± 0.032.

ATGCTTTC: the “PBM 8-mer E-score” value is 0.125 ± 0.017.

Consider CATTCTTA, for which the “PBM 8-mer E-score” value is 0.145 ± 0.085.

Regarding CCTGCCAC, the “PBM 8-mer E-score” value is -0.0854 ± 0.043.

For GATTCCCA, the “PBM 8-mer E-score” value is 0.0167 ± 0.092.

On to ATCAAACA, for which the “PBM 8-mer E-score” value is 0.26 ± 0.0065.

As to GCCACGGC, the “PBM 8-mer E-score” value was -0.219 ± 0.036.

As to ACTCCCCT, the “PBM 8-mer E-score” value amounted to 0.182 ± 0.027.

With AACGCGCG, the “PBM 8-mer E-score” value stood at 0.263 ± 0.023.

Take AACCCACC: the “PBM 8-mer E-score” value amounted to 0.267 ± 0.025.

For the sequence CCCGTGAG, the “PBM 8-mer E-score” value was -0.225 ± 0.016.

Take ATTTAAAC: the “PBM 8-mer E-score” value was found to be 0.329 ± 0.047.

In the case of AATCAACA, the “PBM 8-mer E-score” value worked out at 0.262 ± 0.024.

With CCCCACGC, the “PBM 8-mer E-score” value came to 0.095 ± 0.036.

ACCTCGTC: the “PBM 8-mer E-score” value is -0.0184 ± 0.011.

For ATGCGATC, the “PBM 8-mer E-score” value is 0.00891 ± 0.016.

With ATCGAGAC, the “PBM 8-mer E-score” value amounted to -0.161 ± 0.025.

Regarding GACTCAGC, the “PBM 8-mer E-score” value was -0.176 ± 0.036.

CGGTGAAC: the “PBM 8-mer E-score” value amounted to 0.0144 ± 0.098.

Regarding AGGAGCCC, the “PBM 8-mer E-score” value is 0.00737 ± 0.03.

On to GCCAGGGC, for which the “PBM 8-mer E-score” value was -0.343 ± 0.022.

As for AATGGGGA, the “PBM 8-mer E-score” value was 0.112 ± 0.047.

For GCATGCAA, the “PBM 8-mer E-score” value was determined as 0.244 ± 0.014.

For GCACAATA, the “PBM 8-mer E-score” value amounted to -0.00579 ± 0.025.

Consider CGTGAAAA, for which the “PBM 8-mer E-score” value is 0.109 ± 0.014.

With AGAAGTGC, the “PBM 8-mer E-score” value was -0.15 ± 0.01.

Regarding ACCAATTC, the “PBM 8-mer E-score” value is -0.0718 ± 0.0024.

As to AACTACAC, the “PBM 8-mer E-score” value was determined as 0.257 ± 0.011.

For the sequence CCCAACAC, the “PBM 8-mer E-score” value is 0.00365 ± 0.023.

Take AGACCAAC: the “PBM 8-mer E-score” value was -0.0312 ± 0.013.

As to ACACACTA, the “PBM 8-mer E-score” value is 0.158 ± 0.0088.

For the sequence ATATTAAC, the “PBM 8-mer E-score” value turned out to be 0.182 ± 0.0085.

On to CCCATAAG, for which the “PBM 8-mer E-score” value was 0.182 ± 0.018.

With ACCTGGAT, the “PBM 8-mer E-score” value came to -0.149 ± 0.028.

For CGATATAG, the “PBM 8-mer E-score” value amounted to 0.116 ± 0.068.

On to ACCAATAC, for which the “PBM 8-mer E-score” value was 0.139 ± 0.021.

Turning to TAATATAA, the “PBM 8-mer E-score” value is 0.242 ± 0.035.

As for GATGCCGA, the “PBM 8-mer E-score” value is -0.0813 ± 0.081.

Turning to CCTCTTAA, the “PBM 8-mer E-score” value turned out to be 0.0544 ± 0.11.

Turning to CAAATTTG, the “PBM 8-mer E-score” value was determined as 0.117 ± 0.032.

Take ATGCATAA: the “PBM 8-mer E-score” value is 0.114 ± 0.045.

Turning to TACGCTAA, the “PBM 8-mer E-score” value was 0.218 ± 0.0075.

With CAACGGCC, the “PBM 8-mer E-score” value is -0.302 ± 0.033.

Turning to AGAAGCGA, the “PBM 8-mer E-score” value was -0.0304 ± 0.05.

Regarding CACATGAA, the “PBM 8-mer E-score” value is 0.138 ± 0.035.

As for ATGGTCCG, the “PBM 8-mer E-score” value is -0.11 ± 0.052.

Consider ACACGCGC, for which the “PBM 8-mer E-score” value was 0.118 ± 0.046.

For the sequence AGCATGTG, the “PBM 8-mer E-score” value was found to be 0.223 ± 0.016.

Turning to GAATCCAA, the “PBM 8-mer E-score” value stood at 0.132 ± 0.0084.

Take ATACATAC: the “PBM 8-mer E-score” value was 0.0484 ± 0.023.

On to ATGTAGAA, for which the “PBM 8-mer E-score” value stood at 0.246 ± 0.053.

On to CTACTAGA, for which the “PBM 8-mer E-score” value is 0.05 ± 0.076.

As for AATCACGT, the “PBM 8-mer E-score” value worked out at 0.254 ± 0.024.

Turning to ATATCCCG, the “PBM 8-mer E-score” value was 0.0776 ± 0.056.

In the case of ACAATTGG, the “PBM 8-mer E-score” value is 0.0427 ± 0.02.

As for ATAAATAT, the “PBM 8-mer E-score” value came out at 0.263 ± 0.021.

On to AAATATTA, for which the “PBM 8-mer E-score” value amounted to 0.28 ± 0.067.

As to ATAATCAT, the “PBM 8-mer E-score” value is 0.27 ± 0.013.

Turning to AATACGCT, the “PBM 8-mer E-score” value was 0.217 ± 0.0037.

Regarding CTATCCCC, the “PBM 8-mer E-score” value was 0.0647 ± 0.044.

Take ACTGATAT: the “PBM 8-mer E-score” value is 0.0652 ± 0.073.

Regarding AAACATAG, the “PBM 8-mer E-score” value stood at 0.0784 ± 0.084.

For TACGTGAA, the “PBM 8-mer E-score” value amounted to 0.0426 ± 0.043.

As to TTATTCAA, the “PBM 8-mer E-score” value is 0.133 ± 0.037.

For the sequence ATATTCTA, the “PBM 8-mer E-score” value came to 0.244 ± 0.04.

On to GTTGTCTA, for which the “PBM 8-mer E-score” value is 0.0499 ± 0.064.

For the sequence CCGCCCCG, the “PBM 8-mer E-score” value amounted to 0.22 ± 0.037.

CCCTAAAG: the “PBM 8-mer E-score” value was determined as 0.134 ± 0.057.

Regarding CATATATG, the “PBM 8-mer E-score” value came out at 0.308 ± 0.036.

Consider AACTTTAA, for which the “PBM 8-mer E-score” value was 0.0575 ± 0.063.

On to AATAGATT, for which the “PBM 8-mer E-score” value was 0.117 ± 0.049.

Turning to ACCAAAGC, the “PBM 8-mer E-score” value was 0.0731 ± 0.02.

As to GACATGTA, the “PBM 8-mer E-score” value was 0.217 ± 0.066.

As for AATAATAG, the “PBM 8-mer E-score” value is 0.137 ± 0.084.

Take CTGGGTCA: the “PBM 8-mer E-score” value was determined as -0.0254 ± 0.017.

With ACGTGCTG, the “PBM 8-mer E-score” value was 0.12 ± 0.063.

Consider AACGCGCT, for which the “PBM 8-mer E-score” value was -0.0289 ± 0.021.

Take GATGAATA: the “PBM 8-mer E-score” value amounted to 0.201 ± 0.093.

On to GACTAGAA, for which the “PBM 8-mer E-score” value is 0.177 ± 0.023.

Consider ACAAACGC, for which the “PBM 8-mer E-score” value is -0.0614 ± 0.035.

In the case of CTATGAGC, the “PBM 8-mer E-score” value amounted to -0.0207 ± 0.088.

In the case of CTATATAA, the “PBM 8-mer E-score” value came out at 0.157 ± 0.081.

Regarding GCGAGGGA, the “PBM 8-mer E-score” value was found to be 0.0348 ± 0.068.

With TCTTATAA, the “PBM 8-mer E-score” value is 0.193 ± 0.04.

Regarding ATATGAGC, the “PBM 8-mer E-score” value amounted to 0.148 ± 0.011.

Take CTGAAGGC: the “PBM 8-mer E-score” value turned out to be -0.247 ± 0.05.

Turning to CCCCCTTC, the “PBM 8-mer E-score” value is -0.195 ± 0.12.

As to GATCAGAA, the “PBM 8-mer E-score” value was -0.0464 ± 0.015.

Regarding CGCAACCA, the “PBM 8-mer E-score” value is 0.0737 ± 0.021.

For the sequence CCACATGG, the “PBM 8-mer E-score” value is 0.161 ± 0.014.

ACAAGCTC: the “PBM 8-mer E-score” value is -0.194 ± 0.011.

With ACGTGTAT, the “PBM 8-mer E-score” value was 0.336 ± 0.015.

Turning to ATACAAGC, the “PBM 8-mer E-score” value came to 0.252 ± 0.076.

On to ATAACAGG, for which the “PBM 8-mer E-score” value came out at -0.0186 ± 0.03.

On to AGCCTTGG, for which the “PBM 8-mer E-score” value turned out to be 0.0479 ± 0.022.

For TGACACCA, the “PBM 8-mer E-score” value was -0.0859 ± 0.034.

As to CCTCAAGA, the “PBM 8-mer E-score” value amounted to 0.175 ± 0.069.

As to ATATATCA, the “PBM 8-mer E-score” value came out at 0.212 ± 0.014.

As for TCGGAAGA, the “PBM 8-mer E-score” value is -0.155 ± 0.038.

Take CGCCCAAA: the “PBM 8-mer E-score” value is 0.0607 ± 0.014.

Regarding CTAATATC, the “PBM 8-mer E-score” value was 0.173 ± 0.038.

For AAATATAT, the “PBM 8-mer E-score” value amounted to 0.3135 ± 0.00093.

Consider CGACGTGA, for which the “PBM 8-mer E-score” value was found to be 0.063 ± 0.051.

For the sequence ATGATACG, the “PBM 8-mer E-score” value came to 0.271 ± 0.071.

As for ATTAGTCC, the “PBM 8-mer E-score” value came to 0.0528 ± 0.12.

As to CACACATA, the “PBM 8-mer E-score” value is 0.061 ± 0.0022.

Take CTCATGCC: the “PBM 8-mer E-score” value is 0.0321 ± 0.035.

As to GATATAAA, the “PBM 8-mer E-score” value is 0.191 ± 0.046.
